This note sets out measurements from PubChem BioAssay (Tox21).

Activity calls are given as the source filed them. A call without a number means that no potency is given here. Calls follow the shape of the dose curve; as a rule, active = well fitted curve in the direction sought with a large enough effect in the repeat runs; inconclusive = weak or mixed curves; inactive = flat fitted curve, though single readings scatter.
Potency is read from the fitted curve at half-maximal effect; tags tell the direction and shape of the fitted curve or compound fluorescence and quenching.

A short description of the assay: qHTS assay to test for compound auto fluorescence at 460 nm (blue) in HepG2 cells (AID 720687). To be noted: autofluorescence 405/460 nm, 1 h; series mostly up to 91.3 µM. From the text:
U.S. Tox21 Program National Center for Advancing Translational Sciences [NCATS] NIH Chemical Genomics Center [NCGC] U.S. Environmental Protection Agency [EPA] National Institutes of Environmental Health Sciences [NIEHS] National Toxicology Program [NTP] U.S. Food and Drug Administration [FDA] Tox21 Assay Overview: Compound auto fluorescence often interferes with screening of the compound library against various biological targets and signaling pathways. Some of these compounds may have fluorophoric properties. Such properties may interfere with the assay outputs resulting in false positives and/or negatives. To decrease such complications and ensure the compound activities are relevant in terms of biological response, the Tox21 10K compound library was screened for auto fluorescence. From the fluorophores used as reporter signals in our screening assays, the auto fluorescence equivalencies of compounds against three fluorophores have been evaluated: Triamterene, Fluorescein and Rose Bengal sodium for blue, green and red fluorescence, respectively. The fluorescence intensities were measured using Excitation/Emission wavelengths at 405/460nm, 485/535nm and 540/590nm for blue, green and red labels, respectively. This assay includes the blue fluorescence data.
Tox21 Assay Protocol Summary: 2,000 HepG2 cells in 5 uL of culture medium (MEM containing 10% FBS) per well were dispensed into black wall/clear bottom 1536-well plates using a Multidrop Combi Dispenser (ThermoFisher Scientific, Waltham, MA). The assay plates were incubated overnight at 37 C to allow cell attachment to the well bottom, followed by the transfer of 23 nL compound or DMSO vehicle by a pintool work station (Kalypsys , San Diego, CA). After the assay plates were incubated for 1 hr at 37 C and 5% CO2, fluorescence intensities in the assay plates were measured by an Envision (PerkinElmer, Shelton, CT) plate reader using three labels for measuring blue, green and red fluorescence at […] 460, 535 and 590 nm respectively.
As to `C=C(c1ccc(C(=O)O)cc1)c1cc2c(cc1C)C(C)(C)CCC2(C)C`, the Potency result is “inactive”.
`CCN(CC)CCSC(=O)C(c1ccccc1)c1ccccc1`: the Potency result was “inactive”.
Take `CCCCNc1c(C(=O)OCC)c(C)nc2c1cnn2CC`: the Potency entry is “inactive”.
For `CCN(CC)CCCN(c1ccccc1)C1Cc2ccccc2C1`, the Potency entry was “inactive”.
Same read-out and setting: the entry for `CCc1cccc(C)c1` is “inactive”.
The same measure, in the same setting: in the case of `CCN(CC)CCOc1ccc(C(O)(Cc2ccc(Cl)cc2)c2ccc(C)cc2)cc1` (stereo not given) it was “inactive”; in that of `NC(=O)C(=O)N/N=C/c1ccc([N+](=O)[O-])o1`, “inactive”; in that of `CSc1c(Cl)c(Cl)c(Cl)c(Cl)c1Cl`, “inactive”.
Turning to `c1cc(OCC2CO2)cc(OCC2CO2)c1` (stereo not given), the Potency entry is “inactive”.
Take `N#CSCSc1nc2ccccc2s1`: the Potency result was “inactive”.
As for `CCOC(=O)N1CCC(=C2c3ccc(Cl)cc3CCc3cccnc32)CC1`, the Potency entry was “inactive”.
Same read-out and setting: in the case of `CN(C)c1ccc(N=NS(=O)(=O)O)cc1` it was “inactive”.
On to `CC(COC(=O)c1ccccc1)OC(=O)c1ccccc1` (stereo not given), for which the Potency result is “inactive”.
Regarding `Cc1cccc(C)c1NC(=O)CN1CCN(CCCC(c2ccc(F)cc2)c2ccc(F)cc2)CC1`, the fluorescence, % of fluorescent control is -0.0418% [at 18.6 µM] (inactive).
Turning to `CN1[C@@H]2CC[C@H]1CC(OC(=O)C(CO)c1ccccc1)C2` (stereo not given in full), the Potency result was “inactive”.
For the compound `O=C1NCCN1CCN1CCC(c2cn(-c3ccc(F)cc3)c3ccc(Cl)cc23)CC1`, the Potency result was “inactive”.
In the case of `CCN=C1C=CC(=C(c2ccc(N(CC)CC)cc2)c2ccc(N(CC)CC)cc2)c2ccccc21`, the Potency entry is “inactive”.
As to `O=C(Oc1ccccc1)c1cccc(C(=O)Oc2ccccc2)c1`, the Potency result is “inactive”.
Turning to `COc1cc(C(C)C)c2c(c1)S(=O)(=O)N(COc1cc(=O)n3cccc(OCCN4CCCCC4)c3n1)C2=O`, the fluorescence, % of fluorescent control was 0.0401% [at 18.6 µM] (inactive).
As to `COc1cc(C(=O)NS(=O)(=O)c2ccccc2C)ccc1Cc1cn(C)c2ccc(NC(=O)OC3CCCC3)cc12`, the Potency entry was “inactive”.
With `Nc1cc(Cl)c([N+](=O)[O-])cc1O`, the Potency entry is “inactive”.
With `O=C1c2c(O)ccc([N+](=O)[O-])c2C(=O)c2c([N+](=O)[O-])ccc(O)c21`, the Potency entry was “inactive”.
As for `O=C1c2c(O)ccc(O)c2C(=O)c2c(NCCNCCO)ccc(NCCNCCO)c21`, the fluorescence, % of fluorescent control is -0.0158% [at 18.6 µM] (inactive).
For the compound `CCCCCCC(C)OC(=O)COc1nc(F)c(Cl)c(N)c1Cl` (stereo not given), the Potency entry is “inactive”.
Still for that read-out and setting: the entry for `CCCCCCCOC(=O)c1ccc(O)cc1` is “inactive”; for `CC(C)c1ccc(O)c(C(C)C)c1` it is “inactive”; for `Cc1oc(-c2ccccc2)nc1CCOc1ccc(C[C@H](Nc2ccccc2C(=O)c2ccccc2)C(=O)O)cc1` it is “inactive”.
`CC(C)c1cccc(C(C)C)c1N1C(=O)c2ccc(O)cc2C1=O`: the Potency is 35.5 µM [fluorescent] (active).
For the compound `NC(=O)c1ccccc1N`, the Potency result is “inactive”.
Turning to `C[Si](C)(C)Cl`, the Potency entry is “inactive”.
Same read-out and setting: the entry for `C=CCCCCCCC=C` is “inactive”.
Consider `CC(C)(c1cc(Br)c(O)c(Br)c1)c1cc(Br)c(O)c(Br)c1`, for which the Potency entry is “inactive”.
The same measure, in the same setting: the entry for `C=CC(=O)OCC(O)COc1ccccc1` (stereo not given) is “inactive”.
Turning to `CC(C)N=C(N)/N=C(\N)Nc1ccc(Cl)cc1`, the fluorescence, % of fluorescent control is 0.176% [at 18.6 µM] (inactive).
As for `C=C1C(C)(C)[C@@]2(Cl)C(Cl)[C@]1(Cl)C(Cl)(Cl)C2(Cl)Cl` (stereo not given in full), the Potency entry is “inactive”.
Regarding `COC(=O)NCCC[Si](OC)(OC)OC`, the Potency result was “inactive”.
Take `O=C(Nc1ccc(Cl)c(Cl)c1)c1cc(Cl)cc(Cl)c1O`: the Potency entry was “inactive”.
Regarding `COC(=O)[C@]1(C)CCC[C@@]2(C)[C@H]1CC=C1C=C(C(C)C)CC[C@@H]12`, the Potency result is “inactive”.
On to `Cc1cccc(Br)c1`, for which the Potency result is “inactive”.
Take `CC1CCCNC1` (stereo not given): the Potency entry is “inactive”.
